High-throughput results: PubChem, National Center for Advancing Translational Sciences (NCATS)
Sfp inh: qHTS Assay for Inhibitors of Bacillus subtilis Sfp phosphopantetheinyl transferase (PPTase) | 4'-phosphopantetheinyl transferase ffp (Bacillus subtilis), Q9F4F7 | Potency, µM, for the others: largest response in the series, negative = inhibition, usual class: inhibitors | Biochemical Sfp PPTase activity, qHTS | 310,000 compounds, 3.5% hits;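 further: the enzyme is Sfp with the accession as filed and its product quenches rhodamine fluorescence; 0% = enzyme reaction without inhibitor and -100% = no enzyme wells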
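Fluorescence-quenching assay: 15 nM Sfp-PPTase preincubated 15 min at room temperature with compound, then 5 uM rhodamine-CoA and 12.5 uM BHQ-2-labelled YbbR peptide added. Fluorescence (ex 525/em 598 nm) read at start and after 30 min; difference gives rate.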
VDR inhibitor: Inhibitors of the vitamin D receptor (VDR): qHTS | Vitamin D3 receptor (Homo sapiens), P11473 | VDR-SRC2-3 peptide fluorescence polarization, 2 h | Potency, µM, for inactives: max response, negative = inhibition, actives largely listed as inhibitors | 400,000 compounds, 0.93% hits | AID 504847, 2011
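After 23 nl compound addition and a short centrifugation, plates sat for 2 hours at ambient temperature; polarization of fluorescence then indicated loss of VDR binding to peptide SRC2-3.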
ALOX12 inh: Primary qHTS assay for inhibitors of human arachidonate 12S-lipoxygenase (ALOX12): Round 2. Polyunsaturated fatty acid lipoxygenase ALOX12 (Homo sapiens), P18054. purified 12hLO, xylenol orange hydroperoxide absorbance. Potency, µM (series often up to 108 µM), inactives show top-dose activity change, negative = inhibition, usual class: inhibitors. 580,000 compounds, 1.1% hits
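Purified human 12hLO at 150 nM in 25 mM Hepes, 0.01% Triton X-100, pH 7.0, preincubated 15 min at room temperature with compound. Reaction started with 40 uM arachidonic acid, 30 min at room temperature. Hydroperoxide measured by Fe-xylenol orange, 573/405 nm absorbance ratio.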
PLK1 PBD inh: qHTS for Inhibitors of PLK1-PDB (polo-like kinase 1 - polo-box domain): Primary Screen; Plk1 PBD binding of FITC phosphopeptide, fluorescence polarization; AID 720504, 2013; Serine/threonine-protein kinase PLK1 (Homo sapiens), P53350; Potency, µM, for the others: max response, negative = inhibition, hits mostly inhibitors; 360,000 compounds, 2.8% hits; further: series mostly up to about 57 µM; nearly all actives have a fitted effect of over 65% in size
An asterisk follows results filed as active; [ ] = dose if it differs, or a comment. An excerpt weighted towards active compounds, which were near 4.2% of everything screened. The call rests on the fitted dose curve; in most records, active means well fitted curve in the direction sought with a large enough effect; inconclusive means small, poorly fitted or top-dose-only effect, or another doubt; inactive means no such curve, though single readings can be large; an effect the other way counts as inactive or inconclusive. Unless noted, on the % scale 0 is the no-effect control and ±100 the full control effect; potency means the concentration at half of the fitted maximal effect.

For O=C(c1ccccc1)N1CCN(C(=O)c2nnn3c2COC(c2ccc(Cl)cc2)C3)CC1 (stereo not given) the results were ALOX12 inh 22%.
`O=C1NN(c2ccc(Cl)c(Cl)c2)C(=O)/C1=C/c1ccc(-c2ccccc2C(=O)O)o1` gave Sfp inh 25%, VDR inhibitor 45µM*, ALOX12 inh inconclusive and PLK1 PBD inh 19µM*.
COc1cc(C(CCN2CCCC(C)C2)c2c(OC)cc(OC)c3c(C)cc(=O)oc23)cc(OC)c1OC (stereo not given) was read as Sfp inh -9% and VDR inhibitor 2%.
For CCC(=O)N(CCC(c1ccccc1)c1ccco1)Cc1cccs1 (stereo not given) the results were Sfp inh 50µM*, VDR inhibitor inconclusive, ALOX12 inh inconclusive and PLK1 PBD inh -22%.
`CCOc1ccc(CN2CCNC(=O)C2CC(=O)NC2CCOCC2)cc1` (stereo not given) gave Sfp inh -3%, VDR inhibitor inconclusive, ALOX12 inh -7% and PLK1 PBD inh -7%.
`CN(CCCNC(=O)CCc1cn(C)c2ccccc12)C1CCCCC1` gave Sfp inh 11%, VDR inhibitor 9%, ALOX12 inh -2% and PLK1 PBD inh -6%.
For COC(=O)c1ccccc1NC(=O)Nc1cccs1 the results were Sfp inh 40µM*, VDR inhibitor -11%, ALOX12 inh inconclusive and PLK1 PBD inh 0%.
`Cc1cc(C)cc(OCC(=O)Nc2ccc(CN3CCCCC3)cc2)c1` gave Sfp inh -11%, VDR inhibitor -1%, ALOX12 inh -5% and PLK1 PBD inh -8%.
Screening C=C(C)C(=O)/C=C/c1ccc(Br)cc1 returned Sfp inh -12% and VDR inhibitor 18µM*.
For CC(=O)NCc1ccc(-c2csc(NC3CC3)n2)s1 the results were ALOX12 inh -28%.
For COc1ccccc1C(=O)NC(=S)N1CCCc2ccccc21 the results were Sfp inh 50µM*, VDR inhibitor 5%, ALOX12 inh 5% and PLK1 PBD inh -7%.
`O=C(NCC1CCCCC1)C1CCN(C(=O)NC2CCCCC2)CC1` gave Sfp inh 15%, VDR inhibitor -5%, ALOX12 inh inconclusive and PLK1 PBD inh -3%.
Screening COc1ccc(CCN2Cc3c(cccc3[N+](=O)[O-])C2=O)cc1OC returned Sfp inh 3%, VDR inhibitor -15%, ALOX12 inh 0% and PLK1 PBD inh inconclusive.
NC(C(=O)O)c1ccc(P(=O)(O)O)cc1 (stereo not given) was read as Sfp inh 56µM*, VDR inhibitor 18% and ALOX12 inh -10%.
Screening O=S(=O)(c1ccc(F)cc1)N1CCN(CC(O)COc2ccccc2F)CC1 (stereo not given) returned Sfp inh 56µM*, VDR inhibitor 2%, ALOX12 inh inconclusive and PLK1 PBD inh 6%.
CN(C)S(=O)(=O)c1cccc(C(=O)OCC(=O)N2c3ccccc3NC(=O)C2(C)C)c1 was read as Sfp inh 4%, VDR inhibitor 1%, ALOX12 inh 0% and PLK1 PBD inh -7%.
For CN1CCc2c(sc(NC(=O)c3ccco3)c2C(N)=O)C1 the results were Sfp inh -3%, VDR inhibitor -8%, ALOX12 inh inconclusive and PLK1 PBD inh -8%.
CC1(C)C(=O)C=CC(=O)C(C)(C)C(=O)C=CC(=O)C(C)(C)C2=CC=C(O2)C(C)(C)C(=O)C=CC1=O was read as VDR inhibitor inconclusive, ALOX12 inh -8% and PLK1 PBD inh 6µM*.
Screening CCOC(=O)c1c(-c2ccccc2Cl)csc1NC(=O)c1cc(S(=O)(=O)N2CCOCC2)ccc1C returned Sfp inh inconclusive, VDR inhibitor -13%, ALOX12 inh -18% and PLK1 PBD inh 11µM*.
For c1ccc(Cc2nnc3sc(-c4ccc5c(c4)OCO5)nn23)cc1 the results were VDR inhibitor -20%, ALOX12 inh -26% and PLK1 PBD inh 20µM*.
CCCCC(=O)NC(=S)Nc1c(C)cc(Br)cc1C was read as Sfp inh 35µM*, VDR inhibitor -24%, ALOX12 inh inconclusive and PLK1 PBD inh 15µM*.
For O=C(NC1CC1)C(c1ccccc1)N1CCN(S(=O)(=O)c2ccccc2)CC1 (stereo not given) the results were ALOX12 inh -5%.
Screening O=C1/C(=C/c2ccc([N+](=O)[O-])cc2)CCc2ccccc21 returned Sfp inh 15%.
